Among the data in PubChem BioAssay (NCI) are growth values, retold here.

Compounds without any hit were thinned out: in the full panel of roughly 83,000, 20% have a hit.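 A percent growth of 40 corresponds to 60% growth inhibition; 0 means no net growth; -100 means all cells died. Active threshold: below 10.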 Values without a mark were called inactive. Active and inactive are the calls of the source.

Among the test systems are RPMI-8226 leukemia; OVCAR-8 ovarian; OVCAR-5 ovarian; OVCAR-4 ovarian; SK-OV-3 ovarian; IGROV1 ovarian; OVCAR-3 ovarian; HS 578T breast; NCI/ADR-RES ovarian.
What all share (assay): NCI-60 one-dose screen, 48 h (100 = growth as untreated, 0 = no growth, -100 = all killed)
What all share (conditions): 10 µM

For the molecule `CCN1CCN(Cc2ccc(NC(=O)c3cccc(-n4cc(-c5ccc(NC(C)=O)nc5)nn4)c3)cc2C(F)(F)F)CC1`, the growth in the assay on RPMI-8226 leukemia was 80.6%; in the assay on OVCAR-8 ovarian it was 99%; with OVCAR-5 ovarian, 158%; in the assay on OVCAR-4 ovarian, 98%; with SK-OV-3 ovarian it was 96.6%; in the assay on IGROV1 ovarian it was 127%. For the same molecule, the growth with OVCAR-3 ovarian was 131%; in the assay on HS 578T breast it was 101%; in the assay on NCI/ADR-RES ovarian, 100%.

For the molecule `CCC(C)S(=O)(=O)c1oc(-c2ccc(C)cc2)nc1S(=O)(=O)c1ccccc1` (stereo unspecified), the growth in the assay on RPMI-8226 leukemia was -44.5% (active); in the assay on OVCAR-8 ovarian it was -65.8% (active); in the assay with OVCAR-5 ovarian, -91.3% (active); with OVCAR-4 ovarian, -83.7% (active); with SK-OV-3 ovarian it was 65.5%; in the assay with IGROV1 ovarian, -92.9% (active). Moreover, the growth in the assay on OVCAR-3 ovarian is -81.1% (active); with HS 578T breast it was -12.1% (active); with NCI/ADR-RES ovarian, -55.2% (active).

As for `CCN1CCN(c2ccc(NC(=O)Nc3ccc4c(c3F)CCN4c3ccnc(C(=O)NC)c3)cc2C(F)(F)F)CC1`, the growth with RPMI-8226 leukemia is -40.2% (active); with OVCAR-8 ovarian it was -75.4% (active); with OVCAR-5 ovarian, 57.5%; with OVCAR-4 ovarian it was -89.6% (active); in the assay on SK-OV-3 ovarian it was 103%; in the assay with IGROV1 ovarian it was 113%. Further, the results for the growth in the assay on OVCAR-3 ovarian, in the assay with HS 578T breast and in the assay on NCI/ADR-RES ovarian were -85.6% (active), 68.3% and -67.6% (active), respectively.

Turning to `CC1=C(C(=O)OC(C)C)C(c2ccc(O)cc2)NC(=S)N1` (stereo unspecified), the growth in the assay with RPMI-8226 leukemia is 95.7%; in the assay on OVCAR-8 ovarian it was 130%; with OVCAR-5 ovarian, 116%; in the assay on OVCAR-4 ovarian, 115%; with SK-OV-3 ovarian it was 107%; in the assay on IGROV1 ovarian, 110%. Further, the values for the growth in the assay with OVCAR-3 ovarian, in the assay on HS 578T breast and in the assay with NCI/ADR-RES ovarian were 105%, 103% and 97.5%, respectively.

Regarding `CCCCCc1ccc(S(=O)(=O)Nc2cc(-c3csc(N(C)C(C)=O)n3)ccc2N2CCN(C)CC2)cc1`, the growth in the assay on RPMI-8226 leukemia was -9.26% (active); in the assay with OVCAR-8 ovarian it was 36%; in the assay on OVCAR-5 ovarian it was 68%; in the assay with OVCAR-4 ovarian it was 11.6%; in the assay on SK-OV-3 ovarian, 21.4%; in the assay with IGROV1 ovarian it was 48%. Moreover, the growth was 60.2% in the assay with OVCAR-3 ovarian, 28.7% in the assay on HS 578T breast and 32.7% in the assay on NCI/ADR-RES ovarian.

On to `CC(=C(c1ccc(OCCCN(C)C)cc1)c1ccc(OCCCN(C)C)cc1)c1ccccc1`, for which the growth in the assay on RPMI-8226 leukemia is -54.4% (active); in the assay with OVCAR-8 ovarian, -72.7% (active); in the assay with OVCAR-5 ovarian, -98.5% (active); in the assay with OVCAR-4 ovarian, -96.9% (active); in the assay on SK-OV-3 ovarian it was -90.3% (active); in the assay with IGROV1 ovarian, -95% (active). The growth is -93.6% (active) in the assay on OVCAR-3 ovarian, -71.2% (active) in the assay on HS 578T breast and -98.1% (active) with NCI/ADR-RES ovarian.

Regarding `C[C@H]1[C@H](C)CC[C@]2(COC(=O)CCC(=O)NCC#CCN3CCNCC3)CC[C@]3(C)C(=CC[C@@H]4[C@@]5(C)CCCNC(C)(C)[C@@H]5CC[C@]43C)[C@H]12`, the growth in the assay with RPMI-8226 leukemia was -22.9% (active); in the assay on OVCAR-8 ovarian it was 69%; in the assay on OVCAR-5 ovarian, 53.8%; with OVCAR-4 ovarian, 66.1%; with SK-OV-3 ovarian, 51.4%; in the assay on IGROV1 ovarian, 44.3%. The values for the growth in the assay with OVCAR-3 ovarian, with HS 578T breast and with NCI/ADR-RES ovarian were 75.6%, 60.8% and 66.9%, respectively.

Regarding `COC[C@@H](CC(C)C)N=C1N/C(=C\c2ccc3ncsc3c2)C(=O)N1C`, the growth is 3.65% (active) in the assay with RPMI-8226 leukemia; 17.6% in the assay on OVCAR-8 ovarian; -6.76% (active) in the assay on OVCAR-5 ovarian; 29.3% in the assay on OVCAR-4 ovarian; 0.794% (active) in the assay on SK-OV-3 ovarian; 9.21% (active) with IGROV1 ovarian. In addition, the growth in the assay with OVCAR-3 ovarian was 3.27% (active); in the assay with HS 578T breast, 15.4%; in the assay on NCI/ADR-RES ovarian, 0.43% (active).

Consider `CNC(=O)c1cccc(N2CCc3c2ccc(NC(=O)Nc2ccc(N4CCN(C)CC4)c(C(F)(F)F)c2)c3F)c1`, for which the growth was -41.1% (active) with RPMI-8226 leukemia; -83.4% (active) in the assay on OVCAR-8 ovarian; -85.1% (active) in the assay on OVCAR-5 ovarian; -86.1% (active) with OVCAR-4 ovarian; 45.3% in the assay on SK-OV-3 ovarian; -91.7% (active) in the assay with IGROV1 ovarian. Also, the figures for the growth in the assay with OVCAR-3 ovarian, with HS 578T breast and with NCI/ADR-RES ovarian were -80% (active), -1.44% (active) and -79.2% (active), respectively.

For `COc1ccccc1[C@H]1C(C(=O)c2ccc(O)cc2)C2(N[C@@H]1c1ccccc1)C(=O)Nc1ccc(Br)cc12` (stereo partly specified), the growth in the assay on RPMI-8226 leukemia was 30.3%; with OVCAR-8 ovarian it was 37.5%; with OVCAR-5 ovarian, 62.7%; with OVCAR-4 ovarian, 41.1%; in the assay on SK-OV-3 ovarian, 61.4%; in the assay with IGROV1 ovarian, 19.2%. Also, the results for the growth in the assay on OVCAR-3 ovarian, in the assay with HS 578T breast and with NCI/ADR-RES ovarian were -29.1% (active), 36.3% and 57.7%, respectively.

On to `CN1CCN(c2ccc(C(=O)/C=C/c3ccc(C#N)cc3)cc2)CC1`, for which the growth is 5.21% (active) in the assay with RPMI-8226 leukemia; 92% with OVCAR-8 ovarian; 127% in the assay on OVCAR-5 ovarian; 85% in the assay on OVCAR-4 ovarian; 86.6% in the assay on SK-OV-3 ovarian; 68.1% in the assay on IGROV1 ovarian. In addition, the growth with OVCAR-3 ovarian is 79.9%; in the assay with HS 578T breast it was 93.8%; with NCI/ADR-RES ovarian, 80.8%.

For the molecule `O=C(Nc1ccc(I)cc1F)c1cc(-c2ccc(F)cc2F)ccc1O`, the growth is -18.1% (active) with RPMI-8226 leukemia; 8.5% (active) in the assay with OVCAR-8 ovarian; 3.54% (active) in the assay on OVCAR-5 ovarian; 17.2% in the assay on OVCAR-4 ovarian; -10.6% (active) in the assay on SK-OV-3 ovarian; 22.7% in the assay on IGROV1 ovarian. Moreover, the growth in the assay with OVCAR-3 ovarian was -1.28% (active); with HS 578T breast it was 2.66% (active); with NCI/ADR-RES ovarian, -8.34% (active).

Consider `Brc1ccc(/C=C/c2n(Cc3ccc4ccccc4c3)c3ccccc3[n+]2Cc2ccc3ccccc3c2)cc1`, for which the growth is -56.8% (active) in the assay with RPMI-8226 leukemia; -64% (active) in the assay on OVCAR-8 ovarian; -91.1% (active) in the assay on OVCAR-5 ovarian; -85.9% (active) in the assay with OVCAR-4 ovarian; -3.34% (active) in the assay on SK-OV-3 ovarian; -68.4% (active) in the assay with IGROV1 ovarian. Also, the growth was -89.5% (active) with OVCAR-3 ovarian, -43.6% (active) in the assay on HS 578T breast and 78.7% in the assay with NCI/ADR-RES ovarian.

As for `CN1CCN(c2ccc(Nc3nc(N4CCN(S(=O)(=O)c5ccc(F)cc5)CC4)c4sccc4n3)cc2)CC1`, the growth in the assay with RPMI-8226 leukemia is -24.2% (active); with OVCAR-8 ovarian it was -85% (active); in the assay on OVCAR-5 ovarian, -96.8% (active); in the assay on OVCAR-4 ovarian, -89.3% (active); in the assay with SK-OV-3 ovarian it was -87.2% (active); in the assay with IGROV1 ovarian, -86.4% (active). Moreover, the results for the growth with OVCAR-3 ovarian, with HS 578T breast and in the assay on NCI/ADR-RES ovarian were -79% (active), -47.7% (active) and -83% (active), respectively.

Consider `O=C(Nc1ccc(I)cc1)Nc1nc2ccc([N+](=O)[O-])cc2s1`, for which the growth is -71.7% (active) in the assay with RPMI-8226 leukemia; -76.1% (active) with OVCAR-8 ovarian; -98.4% (active) in the assay with OVCAR-5 ovarian; -77.3% (active) with OVCAR-4 ovarian; -69.9% (active) in the assay with SK-OV-3 ovarian; -95.7% (active) with IGROV1 ovarian. Besides, the growth in the assay with OVCAR-3 ovarian is -92% (active); in the assay on HS 578T breast, -64.9% (active); in the assay on NCI/ADR-RES ovarian, -88.4% (active).

Regarding `C=C[C@H]1[C@H](O[C@@H]2OC(CO)[C@@H](O)[C@H](O)C2OC(=O)c2c(O)cc(O)cc2-c2cccc(O)c2)OC=C2C(=O)OCC[C@H]21` (stereo partly specified), the growth in the assay on RPMI-8226 leukemia was 106%; in the assay with OVCAR-8 ovarian, 102%; in the assay on OVCAR-5 ovarian, 100%; with OVCAR-4 ovarian, 108%; in the assay with SK-OV-3 ovarian it was 95.7%; with IGROV1 ovarian it was 101%. Besides, the figures for the growth in the assay with OVCAR-3 ovarian, with HS 578T breast and with NCI/ADR-RES ovarian were 112%, 99.7% and 102%, respectively.

Consider `C=C(c1ccc(OC)c(N)c1)c1cc(C)nc2ccccc12`, for which the growth in the assay on RPMI-8226 leukemia is 10.9%; with OVCAR-8 ovarian, 8.32% (active); in the assay with OVCAR-5 ovarian, 26.3%; with OVCAR-4 ovarian, 57.8%; with SK-OV-3 ovarian it was 21.7%; in the assay on IGROV1 ovarian it was 17.1%. The figures for the growth in the assay on OVCAR-3 ovarian, in the assay with HS 578T breast and in the assay on NCI/ADR-RES ovarian were -4.17% (active), 38.9% and -29% (active), respectively.

As for `CN1CCN(c2ccc(Nc3nc(NCCCNC(=O)C4CCCCC4)c4sccc4n3)cc2)CC1`, the growth is -12.3% (active) in the assay on RPMI-8226 leukemia; 57.5% with OVCAR-8 ovarian; 67.3% with OVCAR-5 ovarian; 48.9% in the assay with OVCAR-4 ovarian; 98% in the assay with SK-OV-3 ovarian; 76.9% in the assay with IGROV1 ovarian. Moreover, the growth in the assay with OVCAR-3 ovarian was 33.4%; in the assay on HS 578T breast, 42.9%; in the assay on NCI/ADR-RES ovarian, 74.3%.

Regarding `O=C(Nc1ccc(F)c(Cl)c1)c1cc(-c2ccc(F)cc2F)ccc1O`, the growth is -28.6% (active) in the assay on RPMI-8226 leukemia; 6.82% (active) in the assay on OVCAR-8 ovarian; 0.459% (active) with OVCAR-5 ovarian; 12.9% in the assay on OVCAR-4 ovarian; -5.38% (active) in the assay on SK-OV-3 ovarian; 16.4% with IGROV1 ovarian. For the same molecule, the results for the growth with OVCAR-3 ovarian, in the assay on HS 578T breast and with NCI/ADR-RES ovarian were 9.88% (active), -3% (active) and -15.1% (active), respectively.
